In PubChem BioAssay (Tox21):
Several values for one entry are separate records, joined by “and”; a condition that tells them apart may be missing. Equal values may be shown once. Inconclusive results are not listed. Entries that show only a call come without a potency. A number with no mark means an inactive call. Activity calls are given as the source filed them. Unless noted, calls follow the shape of the dose curve; as a rule, active = well fitted curve in the direction sought with a large enough effect in the repeat runs; inconclusive = weak or mixed curves; inactive = no such curve, though single readings can be large; an effect the other way counts as inactive or inconclusive.

Key:
[1] = qHTS assay to identify small molecule agonists of the RXR signaling pathway - cell viability counter screen (AID 1159529); also: nearly all actives have a fitted effect of over 50% in size; also: potency is read from the fitted curve at half-maximal effect
Summary of the method: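 In this parallel viability measure, GeneBLAzer RXR-alpha HEK 293T cells (2% charcoal-stripped FBS) were given a 5 hr preincubation, treated with compounds 16 hr at 37 C, and read by CellTiter-Glo luminescence.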

[2] = qHTS assay to identify small molecule antagonists of the retinoid acid receptor (RAR) signaling pathway - cell viability counter screen (AID 1159551); also: nearly all actives have a fitted effect of over 35% in size; also: potency is read from the fitted curve at half-maximal effect
Summary of the method: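 Luminescent ATP quantitation (CellTiter-Glo) gave cell viability in C3RL4 cells exposed to test chemicals for 6 h at 37 C alongside 1 uM final retinol.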

[3] = qHTS assay to identify small molecule agonists of the retinoic acid receptor (RAR) signaling pathway (AID 1159553)
Summary of the method: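 Luminescence from a RARE-driven luciferase reporter in C3RL4 cells served as the read-out, measured after 30 min with detection reagent at room temperature. Compounds in DMSO were applied for 6 hr at 37 C following overnight seeding.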

[4] = qHTS assay to identify small molecule antagonists of the estrogen related receptor (ERR) signaling pathway from Tox21 library - cell viability counter screen (AID 1224834); also: nearly all actives have a fitted effect of over 30% in size; also: potency is read from the fitted curve at half-maximal effect
Summary of the method: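 Fluorescence from CellTiter-Fluor gives the viability read-out, taken 30 min after reagent addition. Before that, ERR cells seeded 6 h earlier were incubated with compounds for 17.5 h at 37 C.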

[5] = biological target: Luciferin 4-monooxygenase (Photinus pyralis) (UniProt P08659); assay: qHTS assay to identify small molecule inhibitors of firefly luciferase (AID 1224835); also: nearly all actives have a fitted effect of over 25% in size; also: potency is read from the fitted curve at half-maximal effect
Luciferin 4-monooxygenase (Photinus pyralis), sequence (P08659 whole entry, looked up): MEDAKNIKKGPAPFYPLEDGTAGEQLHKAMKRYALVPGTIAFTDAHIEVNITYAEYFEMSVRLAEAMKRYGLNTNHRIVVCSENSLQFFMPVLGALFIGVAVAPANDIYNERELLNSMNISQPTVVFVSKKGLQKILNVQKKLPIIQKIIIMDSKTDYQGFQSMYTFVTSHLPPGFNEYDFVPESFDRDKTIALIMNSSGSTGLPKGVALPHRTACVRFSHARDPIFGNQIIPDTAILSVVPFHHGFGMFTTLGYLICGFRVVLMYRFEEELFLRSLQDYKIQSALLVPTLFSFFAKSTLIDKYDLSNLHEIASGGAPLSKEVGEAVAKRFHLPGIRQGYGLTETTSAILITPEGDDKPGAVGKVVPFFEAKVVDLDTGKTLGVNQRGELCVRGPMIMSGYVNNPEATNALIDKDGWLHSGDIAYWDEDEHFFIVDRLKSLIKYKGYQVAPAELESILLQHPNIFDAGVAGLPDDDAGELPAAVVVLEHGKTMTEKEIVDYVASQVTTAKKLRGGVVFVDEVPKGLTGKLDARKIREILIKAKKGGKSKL
Summary of the method: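 Biochemical qHTS: compounds run as interplate titrations against purified firefly enzyme, with D-luciferin and ATP each at its KM concentration. Light output recorded by CCD imaging.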

[6] = qHTS assay to identify small molecule agonists of the constitutive androstane receptor (CAR) signaling pathway - cell viability counter screen (AID 1224836); also: nearly all actives have a fitted effect of over 45% in size; also: potency is read from the fitted curve at half-maximal effect
Summary of the method: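 Using CellTiter-Fluor, viability of HepG2 cells harbouring hCAR and CYP2B6-2.2kb was measured following 23 h incubation with a 15-concentration compound series plus PK11195 (0.75 uM final).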

[7] = qHTS assay to identify small molecule antagonists of the estrogen related receptor signaling pathway with the pleiotropic PPARgamma coactivator (PGC) from Tox21 10K library - cell viability counter screen (AID 1224840; active = well fitted cell-killing curve with a large enough effect in the repeat runs, not every such curve was filed as active; also: nearly all actives have a fitted effect of over 40% in size; also: potency is read from the fitted curve at half-maximal effect)
Summary of the method: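 PGC/ERR cells, 2,000/well; 6 h pre-incubation 37 C/5% CO2; cpd in DMSO via pin tool; 17.5 h 37 C; CellTiter-Fluor, 30 min; fluorescence.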

[8] = biological target: Thyrotropin receptor (Homo sapiens) (UniProt P16473); assay: qHTS assay to identify small molecule agonists of the thyroid stimulating hormone receptor (TSHR) signaling pathway (AID 1224843; calls by dose curve; also: nearly all actives have a fitted effect of over 45% in size; also: potency is read from the fitted curve at half-maximal effect)
Thyrotropin receptor (Homo sapiens), sequence (P16473 whole entry, looked up): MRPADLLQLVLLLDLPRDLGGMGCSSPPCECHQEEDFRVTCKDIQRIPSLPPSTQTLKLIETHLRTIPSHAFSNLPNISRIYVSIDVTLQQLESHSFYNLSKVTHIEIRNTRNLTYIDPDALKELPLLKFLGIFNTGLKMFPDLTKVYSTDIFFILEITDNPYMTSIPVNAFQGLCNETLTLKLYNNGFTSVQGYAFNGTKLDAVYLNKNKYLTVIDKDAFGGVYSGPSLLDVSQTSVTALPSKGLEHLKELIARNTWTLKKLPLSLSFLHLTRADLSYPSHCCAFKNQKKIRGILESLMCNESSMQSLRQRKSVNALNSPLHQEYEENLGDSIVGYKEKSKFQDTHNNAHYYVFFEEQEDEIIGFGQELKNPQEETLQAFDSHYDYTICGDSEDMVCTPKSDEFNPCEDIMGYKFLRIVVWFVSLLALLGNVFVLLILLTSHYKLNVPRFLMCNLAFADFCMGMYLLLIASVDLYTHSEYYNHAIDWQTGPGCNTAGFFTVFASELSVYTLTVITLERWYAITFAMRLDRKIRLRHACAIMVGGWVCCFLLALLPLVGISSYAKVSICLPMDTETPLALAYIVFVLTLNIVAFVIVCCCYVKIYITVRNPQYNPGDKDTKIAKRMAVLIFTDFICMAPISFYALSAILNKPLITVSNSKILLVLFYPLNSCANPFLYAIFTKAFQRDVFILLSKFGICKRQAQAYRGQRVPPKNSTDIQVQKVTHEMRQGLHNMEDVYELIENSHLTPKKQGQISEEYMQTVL
Summary of the method: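 Steps: seed 800 TSHR-HEK293 cells per well; add test compound and hold 30 min at ambient temperature; dispense cAMP-d2 then anti-cAMP cryptate; incubate 1 h at ambient; measure fluorescence intensity.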

[9] = qHTS assay to identify small molecule antagonists of the constitutive androstane receptor (CAR) signaling pathway - cell viability counter screen (AID 1224837); also: nearly all actives have a fitted effect of over 45% in size; also: potency is read from the fitted curve at half-maximal effect
Summary of the method: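 HepG2-CYP2B6-hCAR cells, 2500/well, 4 hr pre-incubation; compound titration, 15 conc.; CITCO 50 nM final; 23 hr, 37 C/5% CO2; CellTiter-Fluor, fluorescence intensity.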

[10] = qHTS assay to identify small molecule antagonists of the estrogen related receptor signaling pathway with the pleiotropic PPARgamma coactivator (PGC) from Tox21 10K library (AID 1224841; call rule not given here; also: actives are mostly falling curves and most rising ones were filed inactive; nearly all actives have a fitted effect of over 50% in size; also: potency is read from the fitted curve at half-maximal effect)
Summary of the method: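 PGC/ERR cell line, 2,000 cells/well; 6 h pre-incubation 37 C/5% CO2; compounds (DMSO) pinned in; 18 h, 37 C; One-Glo, 30 min RT; luminescence.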

[11] = qHTS assay to identify small molecule agonists of the estrogen related receptor signaling pathway with the pleiotropic PPARgamma coactivator (PGC) from Tox21 10K library (AID 1224842); also: nearly all actives have a fitted effect of over 15% in size
Summary of the method: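 PGC/ERR reporter cell line, 2,000 cells per well, incubated 6 h at 37 C before 23 nL compound in DMSO was added. After 18 h at 37 C, One-Glo luminescence read following 30 min at room temperature.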

[12] = biological target: Nuclear receptor subfamily 1 group I member 3 (Homo sapiens) (UniProt Q14994); assay: qHTS assay to identify small molecule antagonists of the constitutive androstane receptor (CAR) signaling pathway (AID 1224838);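 also: HepG2 cells stably expressing hCAR with CYP2B6 luciferase reporter stimulated by CITCO; nearly all actives have a fitted effect of over 40% in size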; also: potency is read from the fitted curve at half-maximal effect
Nuclear receptor subfamily 1 group I member 3 (Homo sapiens), sequence (Q14994 whole entry, looked up): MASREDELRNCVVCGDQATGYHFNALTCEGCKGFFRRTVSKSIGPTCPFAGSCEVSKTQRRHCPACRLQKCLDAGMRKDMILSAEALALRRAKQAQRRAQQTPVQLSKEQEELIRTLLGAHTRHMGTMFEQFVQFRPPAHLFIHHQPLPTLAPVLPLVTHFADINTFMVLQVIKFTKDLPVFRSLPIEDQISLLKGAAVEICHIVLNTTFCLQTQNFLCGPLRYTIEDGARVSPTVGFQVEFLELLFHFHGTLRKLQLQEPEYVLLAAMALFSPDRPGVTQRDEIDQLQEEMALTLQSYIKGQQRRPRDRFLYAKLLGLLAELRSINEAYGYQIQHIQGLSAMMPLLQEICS
Summary of the method: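 HepG2-CYP2B6-hCAR cells; 4 h pre-incubation; cpd (15 conc) + CITCO 50 nM final; 24 h, 37 C/5% CO2; ONE-Glo, luminescence.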

[13] = biological target: Nuclear receptor subfamily 1 group I member 3 (Homo sapiens) (UniProt Q14994); assay: qHTS assay to identify small molecule agonists of the constitutive androstane receptor (CAR) signaling pathway (AID 1224839); also: nearly all actives have a fitted effect of over 15% in size; also: potency is read from the fitted curve at half-maximal effect
Summary of the method: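 Double-stable HepG2 cells (hCAR, CYP2B6-2.2kb) seeded 4 h before compound addition. Exposure 24 h with 0.75 uM PK11195 final. Luciferase detected by ONE-Glo.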

For `Clc1ccc(CSC(Cn2ccnc2)c2ccc(Cl)cc2Cl)cc1` (stereo unspecified), the Potency [1] was 26.8 µM (active), the Potency [2] was “inactive” and the Potency [3] was “inactive”. The Potency [4] was 15 µM (active), the Potency [5] was “inactive” and the Potency [6] was “inactive”. For the same molecule, the Potency [7] was 29.8 µM (active) and the Potency [8] was “inactive”.
For `C=CC(=O)N(C)C`, the Potency [1] was “inactive”, the Potency [2] was “inactive” and the Potency [4] was “inactive”. For the same molecule, the Potency [5] was “inactive”, the Potency [9] was “inactive” and the Potency [7] was “inactive”. For the same molecule, the Potency [10] was 27.3 µM (active), the Potency [11] was “inactive” and the Potency [8] was “inactive”.
For `CCCCCCCCCCCCCC[P+](CCCCCC)(CCCCCC)CCCCCC` (tested in a mixture with another compound), the Potency [1] was 9.77 µM (active), the Potency [2] was 27.3 µM (active) and the Potency [4] was 24.3 µM (active). For the same molecule, the Potency [6] was 17.2 µM (active), the Potency [9] was 17.2 µM (active) and the Potency [7] was 24.3 µM (active).
In the case of `c1ccc(OCC2CO2)cc1` (stereo unspecified), the Potency [1] was “inactive”, the Potency [2] was “inactive” and the Potency [4] was “inactive”. The Potency [6] was “inactive”, the Potency [9] was “inactive” and the Potency [12] was “inactive”. The Potency [13] was “inactive”, the Potency [7] was “inactive” and the Potency [8] was “inactive”.
With `CC(O)C#N` (stereo unspecified) the Potency [1] was “inactive”, the Potency [2] was “inactive” and the Potency [4] was “inactive”. For the same molecule, the Potency [5] was “inactive”, the Potency [6] was “inactive” and the Potency [9] was “inactive”. For the same molecule, the Potency [12] was 30.6 µM (active), the Potency [13] was “inactive” and the Potency [7] was “inactive”. For the same molecule, the Potency [8] was “inactive”.
In the case of `COc1cc(C=O)cc2c1[C@H](COC(N)=O)[C@]1(OC(C)=O)ON2C[C@H]2[C@@H]1N2C(C)=O`, the Potency [1] was “inactive”, the Potency [2] was “inactive” and the Potency [5] was “inactive”. The Potency [6] was 0.611 µM (active), the Potency [9] was 0.433 µM (active) and the Potency [12] was 0.0486 µM (active). The Potency [13] was “inactive”, the Potency [7] was “inactive” and the Potency [10] was 1.93 µM (active). For the same molecule, the Potency [11] was “inactive” and the Potency [8] was “inactive”.
In the case of `O=[N+]([O-])O.O=[N+]([O-])O.[Cd]`, the Potency [1] was 43.6 µM (active), the Potency [2] was “inactive” and the Potency [4] was 9.69 µM (active). The Potency [6] was 7.7 µM (active), the Potency [9] was 6.11 µM (active) and the Potency [7] was 3.06 µM (active).
In the case of `ClCc1ccc(Cl)cc1Cl`, the Potency [1] was “inactive”, the Potency [2] was “inactive” and the Potency [4] was “inactive”. The Potency [5] was “inactive”, the Potency [6] was “inactive” and the Potency [9] was “inactive”. For the same molecule, the Potency [12] was “inactive”, the Potency [7] was “inactive” and the Potency [8] was “inactive”.
For `COP(=O)(OC)SCn1c(=O)oc2cc(Cl)cnc21`, the Potency [1] was “inactive”, the Potency [2] was “inactive” and the Potency [5] was “inactive”. The Potency [6] was 30.6 µM (active), the Potency [13] was “inactive” and the Potency [7] was “inactive”. The Potency [11] was “inactive” and the Potency [8] was 24.3 µM (active).
With `CC(=[OH+])/C=C(/C)[O-].CC(=[OH+])/C=C(\C)[O-].CC(=[OH+])/C=C(\C)[O-].[Al]` the Potency [1] was “inactive”, the Potency [2] was “inactive” and the Potency [4] was “inactive”. For the same molecule, the Potency [5] was 71 µM (active), the Potency [6] was “inactive” and the Potency [9] was “inactive”. The Potency [7] was “inactive”.
In the case of `N#CSCSC#N`, the Potency [1] was 17.8 µM (active) and 17.2 µM (active), the Potency [2] was 27.9 µM (active) and 30.3 µM (active) and the Potency [4] was 62.5 µM (active) and 60.5 µM (active). For the same molecule, the Potency [5] was “inactive”, the Potency [9] was 27.9 µM (active) and 27 µM (active) and the Potency [12] was 19.8 µM (active) and 24.1 µM (active). The Potency [13] was “inactive”, the Potency [7] was 55.7 µM (active) and 53.9 µM (active) and the Potency [10] was “inactive”. For the same molecule, the Potency [11] was “inactive”.
For `CCc1cc(C)cc(CC)c1-c1c(OC(=O)C(C)(C)C)n2n(c1=O)CCOCC2`, the Potency [1] was “inactive”, the Potency [2] was “inactive” and the Potency [6] was “inactive”. The Potency [7] was “inactive”, the Potency [10] was 8.63 µM (active) and the Potency [11] was “inactive”. The Potency [8] was “inactive”.
With `CC(Cl)CN(C)C` (stereo unspecified) the Potency [1] was “inactive”, the Potency [2] was “inactive” and the Potency [5] was “inactive”. The Potency [6] was “inactive”, the Potency [9] was “inactive” and the Potency [12] was “inactive”. The Potency [7] was “inactive”.
For `C1CCC2CCCCC2C1` (stereo unspecified), the Potency [1] was “inactive”, the Potency [2] was “inactive” and the Potency [5] was “inactive”. For the same molecule, the Potency [9] was “inactive”, the Potency [12] was “inactive” and the Potency [13] was “inactive”. The Potency [7] was “inactive”, the Potency [10] was “inactive” and the Potency [11] was “inactive”.
For `C[C@]12CC[C@@H]3c4ccc(OC(=O)N(CCCl)CCCl)cc4CC[C@H]3[C@@H]1CC[C@@H]2O`, the Potency [1] was “inactive”, the Potency [2] was “inactive” and the Potency [4] was “inactive”. For the same molecule, the Potency [5] was “inactive”, the Potency [6] was “inactive” and the Potency [9] was “inactive”. For the same molecule, the Potency [12] was “inactive”, the Potency [7] was “inactive” and the Potency [11] was “inactive”. The Potency [8] was “inactive”.
For `ClC1=C(Cl)[C@]2(Cl)[C@H]3[C@H]([C@H]4C=C[C@H]3C4)[C@@]1(Cl)C2(Cl)Cl`, the Potency [1] was “inactive”, the Potency [2] was “inactive” and the Potency [5] was “inactive”. For the same molecule, the Potency [6] was “inactive”, the Potency [9] was “inactive” and the Potency [12] was “inactive”. The Potency [13] was 13.7 µM (active), the Potency [7] was “inactive” and the Potency [8] was 9.69 µM (active).
With `CC(C)(COCC1CO1)COCC1CO1` (stereo unspecified) the Potency [1] was “inactive”, the Potency [2] was “inactive” and the Potency [4] was “inactive”. The Potency [5] was “inactive”, the Potency [6] was “inactive” and the Potency [9] was “inactive”. For the same molecule, the Potency [12] was “inactive”, the Potency [7] was “inactive” and the Potency [11] was “inactive”. The Potency [8] was “inactive”.
For `O=[N+]([O-])c1ccc(Oc2ccc(C(F)(F)F)cc2[N+](=O)[O-])cc1`, the Potency [1] was “inactive”, the Potency [2] was “inactive” and the Potency [5] was “inactive”. For the same molecule, the Potency [6] was “inactive”, the Potency [9] was “inactive” and the Potency [12] was “inactive”. For the same molecule, the Potency [7] was “inactive”, the Potency [10] was “inactive” and the Potency [11] was “inactive”. The Potency [8] was “inactive”.
For `CCN(CC)C(=S)[S-].CCN(CC)C(=S)[S-].[Zn+2]`, the Potency [1] was 1.72 µM (active), the Potency [2] was 30.4 µM (active) and the Potency [4] was 3.41 µM (active). For the same molecule, the Potency [5] was 35.3 µM (active), the Potency [6] was 3.04 µM (active) and the Potency [9] was 1.36 µM (active). The Potency [7] was 2.41 µM (active) and the Potency [8] was “inactive”.
For `CC(=O)c1cc(C(C)(C)C)cc2c1CCC2(C)C`, the Potency [1] was “inactive”, the Potency [2] was “inactive” and the Potency [4] was “inactive”. The Potency [5] was “inactive”, the Potency [6] was “inactive” and the Potency [9] was “inactive”. For the same molecule, the Potency [12] was “inactive”, the Potency [7] was “inactive” and the Potency [10] was “inactive”. For the same molecule, the Potency [11] was “inactive”.
With `CC1(C)[C@H](C(=O)O[C@H](C#N)c2cccc(Oc3ccccc3)c2)[C@@H]1/C=C(\Cl)C(F)(F)F` the Potency [1] was “inactive”, the Potency [2] was “inactive” and the Potency [5] was “inactive”. The Potency [6] was “inactive”, the Potency [9] was “inactive” and the Potency [12] was “inactive”. The Potency [7] was “inactive” and the Potency [8] was “inactive”.
